Rows were chosen to be rich in hits. Some 5.3% of all compounds tested hit in one or more screens of this group.
HPGD block = inhibitors of human 15-hydroxyprostaglandin dehydrogenase (HPGD); AID 894; P15428; hit rate 4.3% among 150,000; purified HPGD, NADH fluorescence kinetic, PGE2 substrate; Potency, µM, inactives show at the top dose activity change, negative = inhibition, most hits filed as inhibitors; active = well fitted inhibition curve with a large enough effect, not every such curve was filed as active; inconclusive = small, poorly fitted or top-dose-only effect, or another doubt; inactive = no such curve, though single readings can be large or run the other way; also: potency is read from the fitted curve at half-maximal effect
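NADH formation kinetics: reaction with 30 uM PGE2 and 1 mM NAD+ (final), 20 nM enzyme, Tris-HCl pH 8 with Tween 20, after 15 min compound preincubation at room temperature. Fluorescence change, last versus first of five reads.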
15-hLO-2 inh = 15-hLO-2 (ALOX15B) enzyme inhibition. purified 15hLO-2, xylenol orange hydroperoxide absorbance. Potency, µM (highest dose often 57.1 µM), without a hit: at the top dose activity change, negative = inhibition, most hits filed as inhibitors. O15296. hit rate 0.56% among 110,000; also: potency is read from the fitted curve at half-maximal effect; nearly all actives have a fitted effect of over 60% in size
Target sequence (O15296 whole entry, looked up): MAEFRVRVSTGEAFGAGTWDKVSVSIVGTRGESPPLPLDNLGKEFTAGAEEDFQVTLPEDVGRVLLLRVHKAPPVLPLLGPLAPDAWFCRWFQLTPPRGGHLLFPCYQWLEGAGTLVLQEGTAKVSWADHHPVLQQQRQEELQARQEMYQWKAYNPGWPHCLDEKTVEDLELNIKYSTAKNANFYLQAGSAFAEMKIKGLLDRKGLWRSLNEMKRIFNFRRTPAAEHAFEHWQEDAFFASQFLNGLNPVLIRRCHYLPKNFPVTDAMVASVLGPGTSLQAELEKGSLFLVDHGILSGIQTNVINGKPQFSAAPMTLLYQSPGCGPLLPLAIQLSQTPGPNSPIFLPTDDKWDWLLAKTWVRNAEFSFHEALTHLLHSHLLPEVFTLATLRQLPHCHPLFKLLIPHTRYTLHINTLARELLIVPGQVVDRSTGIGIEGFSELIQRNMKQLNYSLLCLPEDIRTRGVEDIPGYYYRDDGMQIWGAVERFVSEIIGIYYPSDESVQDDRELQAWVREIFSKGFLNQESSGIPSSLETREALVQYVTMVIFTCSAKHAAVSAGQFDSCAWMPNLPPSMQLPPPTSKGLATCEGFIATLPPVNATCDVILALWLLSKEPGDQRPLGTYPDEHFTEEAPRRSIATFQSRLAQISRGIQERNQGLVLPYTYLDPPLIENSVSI
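Purified human 15hLO-2 (50 nM) preincubated 15 min with compound, then 45 uM arachidonic acid for 90 min at RT in 25 mM Hepes pH 7.5, 0.01% Triton X-100. Hydroperoxide detected by Fe-xylenol orange; 573/405 nm absorbance ratio.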
ALOX12 inhib = blocks human 12-lipoxygenase activity; hit rate 0.12% among 150,000; Potency, µM (top dose mostly 57.1 µM), for inactives: at the highest dose activity change, negative = inhibition, actives largely listed as inhibitors; P18054; purified 12-hLO, xylenol orange hydroperoxide absorbance; AID 1452; also: potency is read from the fitted curve at half-maximal effect; nearly all actives have a fitted effect of over 55% in size
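Purified human 12hLO (150 nM final) was preincubated with compounds for 15 min at room temperature in 25 mM Hepes pH 7.0, 0.01% Triton X-100, then reacted with 40 uM arachidonic acid for 30 min. Hydroperoxide was detected with ferrous iron/xylenol orange.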
PNC assembly inh = blocks assembly of the perinucleolar compartment. PC3M PTB-GFP, PNC prevalence imaging, 16 h; hits give low values. hit rate 3.1% among 140,000. activity change (PNC), negative = inhibition, % at 10 µM;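 active = readout at or below -70, meaning at least 70% loss of cells showing the perinucleolar compartment, a nuclear body marking cancer cells; inconclusive = readout between -30 and a set limit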;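 also: plate controls were DMSO wells for no effect and camptothecin positive control wells for full effect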
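Read-out is percentage of cells bearing a perinucleolar compartment, from automated 20x imaging of fixed, Hoechst-stained PC3M PTB-GFP cells. Cells were seeded 4 h, then exposed 16 h to compound (23 nl of library stock) in duplicate plates.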
IMPase Li inh = IMPase inhibition in cells with lithium potentiation; CHO-M1 cells, IP1 TR-FRET (IP-One), carbachol + lithium; hit rate 0.35% among 210,000; Potency, µM (titrated, usually from 59.4 µM), without a hit: at the top dose activity, negative = IMPase inhibition, actives largely listed as inhibitors;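 also: IP1 builds up when IMPase is blocked and the TR-FRET signal falls; potency is read from the fitted curve at half-maximal effect; plate controls were basal vehicle for no effect and high inhibitor control for full effect; nearly all actives have a fitted effect of over 50% in size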
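CHO-M1, 2000 cells/well, 16–30 h culture; cpd + low Li+, 30 min 37C; lysis with d2-IP1/Eu-anti-IP1 Ab, 10 min RT; TR-FRET 665/620 ratio and 620 channel; AC50 via Hill.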
IMPase cell inh = cell-permeable inhibitors of inositol monophosphatase (IMPase). P97697. CHO-M1 cells, IP1 accumulation, HTRF TR-FRET ratio. inhibition (IP1 accumulation), % at 46.1 µM. 120,000 tested, under 10 active. AID 901; active = well fitted curve in the direction sought with a large enough effect in the signal ratio, not every such curve was filed as active; inconclusive = small, poorly fitted or top-dose-only effect, or a change in a side signal; inactive = no such curve, though single readings can be large or run the other way; the % refers to the signal ratio;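 also: cells stimulated with carbachol in lithium chloride buffer; plate controls were DMSO basal wells for no effect and reference inhibitor wells for full effect; higher means more IMPase inhibition seen as more IP1 and lower FRET ratio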
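Cellular IMPase inhibition is scored as a rise in cytosolic IP1, detected by competitive TR-FRET between d2-labelled IP1 and a europium anti-IP1 antibody. M1-expressing CHO cells were stimulated with carbachol for 30 min at 37C, with lithium (50 mM LiCl) present in the buffer.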
* marks the source's active call; other numbers are inactive results; ? = inconclusive; nt = no result given; ! = a repeat was not active; [ ] = dose if it differs, or a comment. Unless noted, calls follow the shape of the dose curve; as a rule, active = well fitted curve in the direction sought with a large enough effect; inconclusive = small, poorly fitted or top-dose-only effect, or another doubt; inactive = no such curve, though single readings can be large; an effect the other way counts as inactive or inconclusive. Unless noted, % is scaled to controls: 0 for no effect and ±100 for the full control effect.

SMILES	HPGD block	15-hLO-2 inh	ALOX12 inhib	PNC assembly inh	IMPase Li inh	IMPase cell inh
Cc1ccc(C(=O)NC(=S)NNS(=O)(=O)c2ccc(C)cc2)cc1	16µM*	nt	-26%	?	1%	nt
O=C1C2CC=CCC2C(=O)N1SC(Cl)(Cl)Cl (configuration not stated)	7.1µM*	-21%	-20%	nt	24%	nt
Cn1c(=O)cc(OCC(=O)N2CCC3(CC2)OCCO3)c2ccccc21	-4%	7%	0%	-95*	23%[38.3 µM]	-3
O=C1CN=C(c2ccccc2)c2cc(Br)ccc2N1Cc1cc(=O)n2ccccc2n1	-14%	nt	-2%	-88*	10%	nt
Nc1nc(=S)c2ncn([C@H]3O[C@@H](CO)[C@@H](O)[C@@H]3O)c2[nH]1	-16%	-1%[25.6 µM]	-3%[25.6 µM]	nt	-2%	-7[20.6 µM]
CCCCC/C=C\C/C=C\C/C=C\C/C=C\CCCC(=O)OC(CO)CO	28µM*!	-30%[0.0915 µM]	-1%[0.00818 µM]	nt	-7%	nt
C[N+]1(C)CCO[C@@](O)(c2ccc(-c3ccc([C@]4(O)C[N+](C)(C)CCO4)cc3)cc2)C1	nt	-5%	-5%	nt	nt	1
Cc1ccc(OP(=O)(Oc2ccc(C)cc2)Oc2ccc(C)cc2)cc1	0%	-9%	3%	nt	21%	nt
c1ccc2c([C@@H]3CCN(CCN4CCOCC4)C3)c[nH]c2c1	-2%	-5%[11.4 µM]	4%[11.4 µM]	nt	3%	nt
C/C(=N/OC(=O)N(C)C)c1ncc(C(F)(F)F)cc1N1CCOCC1	?	17%	-6%	-84*	24%[38.3 µM]	6
CC1(C)CSC(Nc2ccc(F)c(Cl)c2)=N1	-14%	8%	-5%	6	5%[38.3 µM]	4
N#CS.N=C=S.N=C=S.[Cu].[NH2-].[NH2-].[NH2-].[NH2-].c1ccc2ncccc2c1	-3%	?	?	nt	-10%	nt
CCOC(=O)C(NC(C)=O)C(OC(C)=O)c1cccc(N(CCCl)CCCl)c1 (configuration not stated)	0%	nt	0%	-119*	17%	5
COc1ccc(/C=C2\C(=O)NC(=O)N(CCC3=CCCCC3)C2=O)c(OC)c1	20µM*	nt	-11%	-12	-1%	9
c1ccoc1	-3%	-9%	1%	nt	11%	nt
CCC(=NCCO)c1c(O)n(C2CCCCC2)c(=O)[nH]c1=O	-3%	-2%	-9%	14	-3%[38.3 µM]	-6
Cc1cccc(NC(=O)c2cccc(NS(=O)(=O)c3ccc(Cl)cc3)c2)c1	13µM*	7%	?	-5	43%[38.3 µM]	-1
CCCCN(Cc1ccccc1)C1CCN(CCc2ccccc2)CC1	-2%	nt	-10%	110	2%	nt
C=CCc1cc(C=C2C(=O)NC(=O)NC2=O)cc(OC)c1OCc1ccc(C(=O)O)cc1	nt	nt	nt	nt	2%	nt
c1ccc(CCN2CCC(N3CCN(c4ccccc4)CC3)CC2)cc1	11%	49%	1%	-100*	8%[38.3 µM]	-2
N[C@@H](Cc1ccccc1)P(=O)(O)O	-6%	-2%[11.4 µM]	1%[11.4 µM]	nt	7%	nt
[N-]=[N+]=[N-]	-10%	-7%	0%	nt	21%	nt
CC[C@@H]1[C@@H]2Cc3ccc(O)cc3[C@@]1(CC)CCN2C	-2%	-3%[11.4 µM]	1%[11.4 µM]	nt	1%	nt
C/C(Cl)=C/CC1(CN2CCCC2=O)C(=O)NC(=O)NC1=O	nt	-4%	2%	-122*	nt	11
Cc1cc(C=C2C(=O)NC(=S)NC2=O)c(C)n1-c1ccc2c(c1)OCO2	8.9µM*	nt	-9%	?	11%	-3
SMILES	HPGD block	15-hLO-2 inh	ALOX12 inhib	PNC assembly inh	IMPase Li inh	IMPase cell inh
Oc1cc(O)c2c(c1)OC(c1cc(O)c(O)c(O)c1)C(O)C2 (configuration not stated)	16µM*	6%	-4%	nt	2%	nt
C=CC(=C)C	2%	-1%	-2%	nt	-10%	nt
COC[C@H]1OC(=O)c2coc3c2[C@@]1(C)C1=C(C3=O)C2CCC(=O)[C@@]2(C)C[C@H]1OC(C)=O (some centres not stated)	35µM*!	7%[0.0915 µM]	-6%[0.00818 µM]	nt	24%	nt
Oc1ccc(/C=N/NP(=S)(c2ccccc2)c2ccccc2)cc1	32µM*	-10%	0%	4	36%[38.3 µM]	5
CCCCn1c(NC(=O)c2ccc(Br)o2)c(C(=O)OCC)c2nc3ccccc3nc21	?	nt	-8%	7	-1%	nt
N#CCBr	-9%	-3%	0%	nt	10%	nt
CCOC(=O)c1ccc(NC(=O)C2C3C=CC(O3)C2C(=O)O)cc1 (configuration not stated)	-9%	-24%	-2%	-91*	-16%[38.3 µM]	0

Screening results: PubChem, National Center for Advancing Translational Sciences (NCATS)
